In the library only some 7.1% were active in any assay of this set; here they are far more common.
S2 tox: cell viability loss in ATXN counter-screen | Potency, µM (titrated, usually from 56.7 µM), hits mostly cytotoxic | actives 0.49% (n = 400,000) | S2 cells (HEK-293 line with an ATXN2-luciferase reporter) viability, CellTiter-Fluor protease fluorescence, 24 h | AID 651635; note: nearly all actives have a fitted effect of over 40% in size
IL-1B inflam inh: inhibitors of inflammasome signaling (IL-1 beta secretion) | THP-1 LPS/ATP IL-1B secretion, AlphaLISA, 16 h; stronger effect = lower value | activity change, % at 57.5 µM | actives 4.7% (n = 360,000); in the data active = activity change below about -50%; inconclusive = mostly about -30% to -49%
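Secreted IL-1B measured by AlphaLISA bead assay after 16 h compound exposure of THP-1 cells; compounds (final up to 57.5 uM) added 1 h before LPS (250 ng/mL) and ATP (1.25 mM) stimulation; lower signal means less secretion.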
PINK1 expr mod: PINK1 expression modulation. PINK1 immunofluorescence, high-content cytometry, 24 h. Potency, µM (highest dose often 76.6 µM), actives largely listed as activators. actives 0.2% (n = 410,000). AID 624263; active = well fitted activation curve with a large enough effect; inconclusive = small, poorly fitted or top-dose-only effect; cell line not stated here; note: nearly all actives have a fitted effect of over 65% in size
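Stable cell line, 250 cells/well, 12 h attachment; compounds pinned at 5 concentrations, 24 h; CCCP control. Fixed with nuclear dye, primary antibodies 12 h at 10 degrees C, secondary plus cell stain; laser-scanning cytometer read.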
ATXN2 expr inh: reduces ATXN2 reporter expression in HEK-293 cells | HEK-293 ATXN2-luciferase reporter, luminescence, 24 h | Potency, µM (series often up to 57 µM), usual class: inhibitors | actives 0.72% (n = 360,000); note: nearly all actives have a fitted effect of over 55% in size
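qHTS (up to 57 uM final) was run with 24 h compound exposure of reporter cells at 37 °C. Each well was multiplexed: SteadyGlo luminescence measured ATXN2-luciferase expression after a fluorogenic Gly-Phe-AFC viability readout (25 uM final).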
SW480 rereplic: DNA re-replication induction in SW480 cells. SW480 DNA re-replication, Hoechst DNA content imaging, 48 h. Potency, µM (titrated, usually from 46.1 µM), usual class: activators. actives 1.8% (n = 340,000). AID 624297; note: nearly all actives have a fitted effect of over 55% in size
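Treated cells incubate 48 hr (37 C, 5% CO2), are stained 40 min with Hoechst, and nuclear fluorescence is enumerated; a rise in nuclei with high DNA signal marks re-replication.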
MCF10A rereplic: inducers of DNA re-replication in MCF 10A breast cells; MCF 10A DNA re-replication, Hoechst nuclear intensity, 48 h; Potency, µM (titrated, usually from 46.1 µM), usual class: activators; actives 2.9% (n = 350,000); AID 624296; note: nearly all actives have a fitted effect of over 50% in size
Numbers stand for hits; i = inactive; ? = inconclusive; nt = not tested or not shown; ! = not confirmed by another sample; [ ] = dose if it differs, or a comment. Unless noted, calls come from the whole dose curve; as a rule, active = well fitted curve in the direction sought with a large enough effect; inconclusive = small, poorly fitted or top-dose-only effect, or another doubt; inactive = no such curve, though single readings can be large; an effect the other way counts as inactive or inconclusive.

SMILES	S2 tox	IL-1B inflam inh	PINK1 expr mod	ATXN2 expr inh	SW480 rereplic	MCF10A rereplic
Cc1ccc2c(C)c3ccc4ccccc4c3c[n+]2c1	i	-66	i	?	i	i
C#CCN1CC(=O)N(COC(=O)[C@@H]2[C@@H](C=C(C)C)C2(C)C)C1=O	nt	nt	nt	nt	i	i
Cc1ccc(-n2sc3ccccc3c2=O)cc1	?	-103	i	i	?	?
CCC(c1nnnn1C(C)(C)C)N1CCC2(CC1)C(=O)NCN2c1ccccc1 (stereo not given)	?	i	i	i	nt	nt
Nc1ccc2nc3c(c(Cl)c2c1)CCCC3	i	i	i	i	?	16.4µM
C=C(C)[C@H]1Cc2c(ccc3c2O[C@@H]2COc4cc(OC)c(OC)cc4[C@@H]2C3=O)O1	?	nt	nt	?	?	3.93µM!
COC(=O)C1=C(c2ccc(F)cc2OCc2ccccc2)C[C@@H]2CC[C@H]1N2C(=O)N1CCC(O)(c2ccc(Cl)cc2)CC1	?	-53	i	i	i	i
CCC(=O)O[C@@H]1C=C2CCC3C(CCC4(C)C3CC[C@@H]4OC(=O)CC)C2CC1 (stereo not given in full)	i	nt	nt	i	nt	nt
O=C1CC[C@]2(O)[C@H]3Cc4ccc(O)c5c4[C@@]2(CCN3CC2CC2)[C@@H]1O5	i	nt	nt	nt	nt	nt
O=[As]O[As]=O (stereo not given)	nt	nt	nt	nt	i	i
Cc1nc2ccc(Nc3nc4cc(S(=O)(=O)N5CCOCC5)ccc4o3)cc2s1	i	i	i	i	18.4µM	?
O=C(O)c1ccc2[nH]cc(CCCCN3CC=C(c4ccccc4)CC3)c2c1	i	nt	nt	i	i	i
CCOC(=O)[C@]12Cc3ccc(C)cc3[C@H]1N(C1CCCCC1)C(=O)c1cc(OC)ccc12	4.47µM	-116.4	i	3.98µM	nt	nt
Cc1ccccc1-n1c(CNc2ccccc2)nc2ccccc2c1=O	i	i	i	nt	?	?
CC1(C)OC(c2ccccc2)=C/C(=C/C=C2C(=O)NC(=O)NC2=O)O1	nt	i	i	nt	18.4µM	18.4µM
C=CCC1([C@H](C)CCC)C(=O)NC(=O)NC1=O	i	nt	nt	i	nt	nt
C[C@@H]1O[C@@H](O[C@H]2C[C@@H](O)[C@]3(CO)[C@@H]4C(CC[C@]3(O)C2)[C@@]2(O)CC[C@H](C3COC(=O)C3)[C@@]2(C)C[C@H]4O)[C@H](O)[C@H](O)[C@H]1O (stereo not given in full)	?	-65	i	1.6µM	?	i
CC1CCN(C(=O)N2c3ccccc3Sc3ccccc32)CC1	i	i	i	i	i	?
CC12CCC3C4CCC(=O)C(O)=C4CCC3C1CCC2OC(=O)CCC1CCCC1 (stereo not given)	nt	nt	nt	nt	i	i
O=C(c1cc2cc(F)ccc2[nH]1)N1CCC2(CC1)OCCO2	i	i	i	nt	i	i
COc1ccc(CCNC(=O)c2ccc3c(c2)CCN3S(=O)(=O)c2ccc(C)cc2)cc1OC	?	nt	i	i	nt	nt
O=C1c2ccccc2C(=O)N1SC1CCCCC1	i	i	i	i	?	?
C[C@H]1COC(=O)[C@H](Cc2ccc(F)cc2)CC/C=C/C[C@@H](CC(=O)N(CCO)Cc2ccccc2)C(=O)N1	?	i	i	i	i	?
CCCCCn1c(=O)c(C(=O)Nc2cnccn2)c(O)c2ccccc21	i	i	i	i[11.3 µM]	i	16.4µM
COC(=O)C1=C(c2ccc(F)cc2OCc2ccccc2)C[C@@H]2CC[C@H]1N2C(=O)NCc1ccc(F)cc1	?	i	i	?	0.517µM	?
SMILES	S2 tox	IL-1B inflam inh	PINK1 expr mod	ATXN2 expr inh	SW480 rereplic	MCF10A rereplic
CCOC(=O)c1cnc(SCc2ccc(Cl)c(Cl)c2)nc1N1CC1	?	i	i	i	4.1µM	13µM
CCNC(=O)CCSc1nc2cc(Cl)ccc2o1	i	i	i	i	?	i
CC(C)(C)n1nnnc1C(CCc1ccccc1)N1CCC2(CC1)C(=O)NCN2c1ccccc1 (stereo not given)	?	-60.5	i	?	nt	nt
CC(N)Cc1c[nH]c2ccc(OCc3cccs3)cc12 (stereo not given)	i	-59	i	i	?	i
C#C[C@]1(O)CC[C@H]2[C@@H]3CCC4=Cc5nc6nc7ccccc7n6cc5C[C@]4(C)[C@H]3CC[C@@]21C	i	i	i	i	7.94µM	?
Cc1nc2c(=O)n(C)c(=O)nc-2n(C)n1	7.08µM	-100.2	i	3.55µM	0.517µM	9.2µM
COC(=O)C1=C(c2ccc(F)cc2OCc2ccccc2)C[C@@H]2CC[C@H]1N2C(=O)NCc1ccc([N+](=O)[O-])cc1	?	-58	i	i	i	i
COc1cc(/C=C/c2nc3ccccc3c(=O)n2-c2ccc(O)cc2)ccc1O	i	-65.3	i	i	?	20.6µM
CN1CCC(N(C)c2ncnc3ccc(Br)cc23)CC1	i	i	i	i	i	i
C[C@]12CCC3C(CC[C@H]4C[C@@H](O)CC[C@]34C)C1CC[C@@H]2OC(=O)[C@H](N)CCCCN (stereo not given in full)	?	-72	i	?	?	?
CCOC(=O)C1(CCc2ccccc2)CCN(Cc2cccc3cnccc23)CC1	i	-111	?	i	?	?
CCCCOc1ccc(Cn2c(=O)oc3ccccc32)cc1	i	i	i	i	i	?
O=C1C(=O)c2ccccc2-c2ccccc21	2.82µM	-108.1	i	2.51µM	?	?
CC(C)CCn1c(N)c(C(=O)NCc2cccs2)c2nc3ccccc3nc21	i	?	i	?	5.8µM	1.46µM
C#CCOc1cc(C2C3=C(COC3=O)Nc3cc4c(cc32)OCO4)ccc1OC (stereo not given)	i	i	i	i	2.1µM	?
CN(C)CCO	i	nt	nt	nt	nt	nt
O=[N+]([O-])c1ccc(N2CCCC2)c2ncccc12	i	i	i	i[11.3 µM]	i	i
CCOc1ccc(S(=O)(=O)N(C)c2ccc(OCC(=O)N3c4ccc(C)cc4C4CN(C)CCC43)cc2)cc1 (stereo not given)	i	-50	i	i	i	?
CCOC(=O)[C@]12Cc3cc(Cl)ccc3[C@H]1N(Cc1ccccc1)C(=O)c1ccccc12	i	i	i	i	i[9.22 µM]	i
C[C@]12CC[C@H](O)C[C@H]1CC[C@@H]1[C@@H]2CC[C@]2(C)[C@@H](C3=CC(=O)OC3)CC[C@]12O	?	?	i	0.32µM	?	?
CN(C)c1ccc(C(=O)c2ccc(N(C)C)cc2)cc1	i	i	i	i	5.2µM	6.5µM
Cc1cc(C=C2C(=O)NC(=S)NC2=O)c(C)n1C1CCCC1	i	-52.6	i	i	i	?
COC(=O)c1c(OCc2cccnc2)cc(=O)n2c1CCN(Cc1cc3c(cc1Cl)OCO3)CC2	?	nt	i	nt	nt	nt
OCCNc1c2c(nc3ccccc13)CCCC2	i	i	i	i	i	i
CCOc1ccc(CN2CCCC(C(=O)c3ccccc3OC)C2)cc1 (stereo not given)	i	-58.2	i	i	i	?

High-throughput results from PubChem.
